TRPV1 agonist = agonists of human vanilloid receptor 1 (TRPV1); activation, % at 8.33 µM; AID 540275; TRPV1-expressing cells, Fluo-8 calcium influx, agonist mode; 320,000 tested, 0.19% active; in the data active = activation above about 80%; inconclusive = between about 30% and that limit; note: 0% is about no effect
Target sequence (Q8NER1 whole entry, looked up): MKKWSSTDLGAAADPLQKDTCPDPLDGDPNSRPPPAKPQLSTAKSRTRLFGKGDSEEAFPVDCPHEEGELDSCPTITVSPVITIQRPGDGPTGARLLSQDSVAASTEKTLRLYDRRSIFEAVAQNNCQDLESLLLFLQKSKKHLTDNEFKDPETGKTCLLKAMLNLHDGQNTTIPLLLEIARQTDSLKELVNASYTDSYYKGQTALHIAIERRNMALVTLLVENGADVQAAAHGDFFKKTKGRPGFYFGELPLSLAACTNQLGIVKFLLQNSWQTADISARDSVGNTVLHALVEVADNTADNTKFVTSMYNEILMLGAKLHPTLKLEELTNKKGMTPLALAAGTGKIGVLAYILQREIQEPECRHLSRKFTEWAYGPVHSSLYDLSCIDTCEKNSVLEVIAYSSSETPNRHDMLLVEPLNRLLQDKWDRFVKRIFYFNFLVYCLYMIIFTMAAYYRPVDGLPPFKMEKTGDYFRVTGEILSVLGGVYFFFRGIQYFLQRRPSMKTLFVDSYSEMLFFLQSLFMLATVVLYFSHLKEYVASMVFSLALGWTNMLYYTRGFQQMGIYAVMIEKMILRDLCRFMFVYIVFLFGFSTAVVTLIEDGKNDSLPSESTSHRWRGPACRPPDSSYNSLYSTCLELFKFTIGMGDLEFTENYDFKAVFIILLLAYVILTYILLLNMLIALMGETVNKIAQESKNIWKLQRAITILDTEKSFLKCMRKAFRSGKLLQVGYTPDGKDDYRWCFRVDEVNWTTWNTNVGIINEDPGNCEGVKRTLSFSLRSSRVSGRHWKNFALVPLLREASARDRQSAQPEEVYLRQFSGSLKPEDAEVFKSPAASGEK
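TRPV1-expressing cells were cultured overnight at 35.5C and loaded with Fluo-8 calcium dye for 40 to 90 min at room temperature. After a 10 s baseline, compound was added and calcium influx was read kinetically for 3 min (ex 480/em 520 nm).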
RORgamma inh = ROR gamma (mouse) transcription inhibition. P51450. Drosophila S2 Gal4-RORgamma UAS-luciferase reporter, 20 h. Potency, µM (doses to about 53.6 µM), inactives show top-dose activity change, negative = inhibition, hits mostly inhibitors. 310,000 tested, 5.4% active; note: potency is the fitted concentration of half-maximal effect; % is set by controls: 0 for no effect and ±100 for the full control effect; nearly all actives have a fitted effect of over 60% in size
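Drosophila Schneider cells stably carrying a metallothionein-driven Gal4 DBD–ROR gamma fusion and a UAS-Photinus luciferase reporter were exposed to compound for 1 hr, then induced with copper sulfate (700 uM final) for 20 hr at ambient temperature before luminescence reading.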
VP16 counter = counter-screen for ROR gamma inhibitors: Gal4-VP16 reporter. Drosophila S2 Gal4-VP16 UAS-luciferase, luminescence, 20 h. Potency, µM (titrated, usually from 53.6 µM), without a hit: at the highest dose activity, negative = inhibition, most hits filed as inhibitors. 310,000 tested, 3.5% active;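 note: Gal4-VP16 expression switched on by copper sulfate through the metallothionein promoter; potency is the fitted concentration of half-maximal effect; % is set by controls: 0 for no effect and ±100 for the full control effect; nearly all actives have a fitted effect of over 50% in size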
uPA generation = inhibitors of cell surface uPA generation. cell surface uPA generation assay, qHTS. Potency, µM (series often up to 38.3 µM), for the others: top-dose activity change, negative = inhibition, actives largely listed as inhibitors. 330,000 tested, 0.31% active; active = well fitted inhibition curve with a large enough effect; inconclusive = small, poorly fitted or top-dose-only effect; inactive = no such curve, though single readings can be large or run the other way; tested in mouse RAW 264.7 cells; note: potency is the fitted concentration of half-maximal effect; % is set by controls: 0 for no effect and ±100 for the full control effect; nearly all actives have a fitted effect of over 55% in size
TRPV1 potentiator = human TRPV1 potentiation; 320,000 tested, 0.02% active; potentiation, % at 8.33 µM; Q8NER1; TRPV1-expressing cells, Fluo-8 calcium influx, capsaicin EC20 potentiation; AID 540277; in the data active = potentiation above about 80%; inconclusive = between about 30% and that limit; note: 0% is about no effect
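Fluo-8 calcium influx in TRPV1-expressing cells, kinetic read (ex 480/em 520 nm). Compound added and read 3 min for agonist activity, followed by capsaicin at EC20 final and 2 min further read for enhancement.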
* hit, by the source's call; ? = inconclusive; · = not tested or not shown; ! = not confirmed by another sample; [ ] = dose if it differs, or a comment. Sampled rows, rich in hits. Any-hit rate of the full collection: about 5.8%. Unless noted, calls come from the whole dose curve; as a rule, active = well fitted curve in the direction sought with a large enough effect; inconclusive = small, poorly fitted or top-dose-only effect, or another doubt; inactive = no such curve, though single readings can be large; an effect the other way counts as inactive or inconclusive.

SMILES	TRPV1 agonist	RORgamma inh	VP16 counter	uPA generation	TRPV1 potentiator
CC1=C(O)C(=O)[C@H]2O[C@@H]2C1=O	·	2.8µM*	8.9µM*	·	·
CC/C(=N\NC(=O)c1ccccc1O)c1c(O)n(C2CCCCC2)c(=O)[nH]c1=O	?	2.5µM*	8.9µM*	3%	5
CN1CCN(C(=O)COc2ccc3ccccc3c2)CC1	-2	3%	1%	-1%	-9
C/C=C(\C)C(=O)OC1C(C)=C2C(C1OC(=O)CCCCC)C(C)(OC(C)=O)CC(OC(=O)CCC)C1(O)C2OC(=O)C1(C)O (centres undefined)	22	?	18µM*	·	-15
O=C1NC(=S)NC(=O)C1=Cc1ccc(Br)s1	0	20µM*	6.3µM*	21%	-8
FC(F)(F)c1ccc2c(c1)N(CCCN1CCN(CCCl)CC1)c1ccccc1S2	0	-25%	-8%	1%	2
CC(C)N(C(=O)Cn1c(=O)oc2ccccc21)c1ccccc1	-1	-9%	-1%	15%	-18
C[C@@]12CCC(=O)C=C1C=C[C@H]1[C@H]3CC[C@](O)(CCC(=O)O)[C@]3(C)CC[C@@H]12	·	-1%[2.98 µM]	5%[17 µM]	·	·
CCCCCn1c(=O)c(C(=O)Nc2ccncc2)c(O)c2ccccc21	-2	35%	5%	·	-11
Fc1ccc(C(OCCN2CCCC2)c2ccc(F)cc2)cc1	-3	-36%	-8%	-13%	-21
N[C@@H](Cc1ccc(N(CCCl)CCCl)cc1)C(=O)O	0	-1%	-7%	2.5µM*	0
CCN1CCN(Cc2ccc(NC(=O)c3ccc(C)c(NC(=O)c4c[nH]c5cc(C(F)(F)F)ccc5c4=O)c3)cc2C(F)(F)F)CC1	0	6.3µM*	11µM*	?	-4
C[C@H]1C[C@@H](C)C(=O)[C@@H]([C@H](O)CC2CC(=O)NC(=O)C2)C1	0	0.25µM*!	2.8µM*!	?	14
COc1ccc(C(C)=O)cc1CN1CC=C(c2ccccc2)CC1	8	-30%	2%	-1%	-2
O=[N+]([O-])/C=C/c1ccccc1	·	17%	?	·	·
CN1CCc2nc(N)c(C#N)c(-c3ccccc3)c2C1	-4	14%	3%	3%	-5
CCCCn1c(=O)c(C(=O)Nc2ccccc2N)c(O)c2ccccc21	19	5.6µM*	7.1µM*	4%	-4
O=c1cc(-c2ccc(O)c(O)c2)oc2cc(O)cc(O)c12	-2	22µM*!	11µM*!	?	-20
COc1cc2c(c(OC)c1OC)-c1ccc(O)cc1C(NC(C)=O)CC2 (centres undefined)	·	·	·	-17%	·
CCCCCn1c(=O)c(C(=O)Nc2ccccc2N)c(O)c2ccccc21	2	2%[1.91 µM]	?	8%	2
Cc1ccc([N+](=O)[O-])cc1C	·	14%	9%	·	·
Cc1cc(C)cc(OP(=O)(Oc2cc(C)cc(C)c2)Oc2cc(C)cc(C)c2)c1	·	-4%	4%	·	·
CC(=O)O[C@@H]1C[C@@]2(C)C(c3ccoc3)C[C@H]3O[C@]32[C@]2(C)C(=O)C(O)=C3C(C)(C)C(=O)C=C[C@]3(C)C12 (some centres undefined)	·	?	13µM*	·	·
O=c1[nH]c(=O)n(CCC2=CCCCC2)c(O)c1/C=N/Nc1ccccc1	2	?	20µM*	1%	-4
C=CCN1C[C@H](C)N([C@H](c2ccc(C(=O)N(CC)CC)cc2)c2cccc(O)c2)C[C@H]1C	·	14%	-11%	·	·
SMILES	TRPV1 agonist	RORgamma inh	VP16 counter	uPA generation	TRPV1 potentiator
O=C(NC(=S)N1C[C@H]2C[C@H](C1)c1cccc(=O)n1C2)c1ccc(Cl)cc1	0	4.5µM*	?	-6%	3
COc1cc2c(c(OC)c1OC)-c1ccc(O)c(=O)cc1[C@@H](NC(C)=O)CC2	·	-25%	-11%	8.9µM*	·
CCCCC(=O)N/N=C/c1c(O)n(Cc2ccco2)c(=O)[nH]c1=O	-3	?	-28%	0%	-10
NCC[C@H](NC(=O)[C@@H](N)CCCN=C(N)N[N+](=O)[O-])C(N)=O	·	2%	2%	·	·
CNCC(N)C(=O)O (centres undefined)	·	-3%	-4%	·	·
CSCC[C@H](NC(=O)[C@H](CC(C)C)NC(=O)[C@@H](Cc1cnc[nH]1)NC(=O)[C@H](Cc1ccccc1)NC(=O)[C@@H](Cc1ccccc1)NC(=O)[C@@H](N)Cc1ccc(O)cc1)C(N)=O	·	1%	-12%	·	·
[N-]=[N+]=[N-]	·	18%	6%	·	·
O=C1C=C2C(=CCOC2O)O1 (centres undefined)	·	1.1µM*	0.89µM*	·	·
Oc1cc[c]([Hg][Cl])cc1	·	2.5µM*	2.8µM*	·	·
C[n+]1c(-c2ccccc2)c2cc(N)ccc2c2ccc(N)cc21	8	?	13µM*	7.1µM*	-1
Cc1cccc(CN2CCCC(C(=O)c3ccc(C(F)(F)F)cc3)C2)n1 (centres undefined)	8	2.8µM*	7.9µM*	0%	18
Cc1ccc(C(=O)NC(=S)NNS(=O)(=O)c2ccc(C)cc2)cc1	-2	5.6µM*	?	-1%	?
COc1cc2c(cc1OC)[C@@H]1C(=O)c3ccc4c(c3OC1CO2)CC(C(C)C)O4 (some centres undefined)	·	0.1µM*	8.9µM*	·	·
O=C(N/N=C/c1c(O)n(Cc2ccco2)c(=O)[nH]c1=O)c1ccccc1O	17	13µM*	7%	1%	-2
c1ccoc1	·	15%	3%	·	·
Cn1cnc([N+](=O)[O-])c1Sc1ccc([N+](=O)[O-])cc1	2	11µM*	?	·	5
CC(C)(C)c1ccc(C(=O)NC(=S)Nn2cnnc2)cc1	4	14µM*	?	-5%	-12
CCN(CC)C(=O)c1ccc(NC(=O)Nc2ccccc2F)cc1	6	11µM*	?	4.5µM*	3
COC(=O)[C@@H]1C[C@H]1[C@@H](NP(=O)(c1ccccc1)c1ccccc1)c1ccccc1	?	10µM*	?	?	7
COc1ccc2c3c1OC1C(=O)CC[C@@]4(O)[C@@H](C2)N(C)CC[C@]314 (some centres undefined)	·	·	·	6.3µM*	·
CCCCn1c(O)c(/C=N/NC(=O)c2ccncc2)c(=O)[nH]c1=O	11	-16%	-7%	1%	-12
C[C@@H](CO)NC(=O)[C@@H]1C=C2c3cccc4[nH]cc(c34)C[C@H]2N(C)C1	·	-20%	5%	·	·
C=CCN1CC[C@@]23c4c5ccc(O)c4O[C@H]2/C(=N\N=C2/CC[C@@]4(O)[C@H]6Cc7ccc(O)c8c7[C@@]4(CCN6CC=C)[C@@H]2O8)CC[C@]3(O)[C@@H]1C5	·	1%	-12%	·	·
CC(C)(C)c1cc(O)ccc1O	·	3.5µM*!	3.2µM*	·	·
O=C(Cn1cnc2ccccc2c1=O)NCC(=O)N1CCC2(CC1)OCCO2	0	-23%	7%	0%	0
COc1ccc(CN2Cc3cnnn3-c3ccccc3C2C#N)cc1 (centres undefined)	·	·	·	5.6µM*	·
COc1ccc(CN2CCCC(C(=O)c3ccccc3SC)C2)cc1O (centres undefined)	4	-1%	8%	-2%	10
CCCCOCC1CO1 (centres undefined)	·	1%	7%	·	·
NC(=NCCc1ccc(I)cc1)SCCCc1cnc[nH]1	·	1%	-5%	·	·

Screening results as filed in PubChem BioAssay.
